Results reported in PMC11006913.
Substitutions are numbered along the chain they refer to.

Columns and labels:
Test in all cases: PBM; 200 nM protein, PBS
Conditions in all cases: dsDNA, one strand shown
[1] = target: ALX1 (Homo sapiens, UniProt Q15699 118-204, L144V)
[2] = target: ALX1 (Homo sapiens, UniProt Q15699 118-204, L144R)
[3] = target: ALX1 (Homo sapiens, UniProt Q15699 118-204)
[4] = target: HOXD13 (Homo sapiens, UniProt P35453 263-343, T313R)
[5] = target: HOXD13 (Homo sapiens, UniProt P35453 263-343)
Chain of HOXD13 (Homo sapiens, UniProt P35453 263-343) (P35453 263-343): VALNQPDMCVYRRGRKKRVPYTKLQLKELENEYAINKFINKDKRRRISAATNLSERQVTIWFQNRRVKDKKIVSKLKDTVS

[6] = target: ALX3 (Homo sapiens, UniProt O95076 139-225)
Chain of ALX3 (Homo sapiens, UniProt O95076 139-225) (O95076 139-225): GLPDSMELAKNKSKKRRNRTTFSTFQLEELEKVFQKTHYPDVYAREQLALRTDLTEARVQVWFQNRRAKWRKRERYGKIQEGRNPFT

[7] = target: ALX3 (Homo sapiens, UniProt O95076 139-225, L168Q)
Chain of ALX3 (Homo sapiens, UniProt O95076 139-225, L168Q) (O95076 139-225 L168Q): as the sequence (O95076 139-225) above, with L30Q counted along it

[8] = target: HOXD13 (Homo sapiens, UniProt P35453 263-343, T313A)
Chain of HOXD13 (Homo sapiens, UniProt P35453 263-343, T313A) (P35453 263-343 T313A): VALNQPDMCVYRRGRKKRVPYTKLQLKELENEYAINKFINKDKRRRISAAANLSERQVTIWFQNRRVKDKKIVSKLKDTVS

[9] = target: ALX3 (Homo sapiens, UniProt O95076 139-225, L168V)
Chain of ALX3 (Homo sapiens, UniProt O95076 139-225, L168V) (O95076 139-225 L168V): as the sequence (O95076 139-225) above, with L30V counted along it

[10] = target: ALX3 (Homo sapiens, UniProt O95076 139-225, N203S)
Chain of ALX3 (Homo sapiens, UniProt O95076 139-225, N203S) (O95076 139-225 N203S): as the sequence (O95076 139-225) above, with N65S counted along it

[11] = target: ALX3 (Homo sapiens, UniProt O95076 139-225, N203Q)
Chain of ALX3 (Homo sapiens, UniProt O95076 139-225, N203Q) (O95076 139-225 N203Q): as the sequence (O95076 139-225) above, with N65Q counted along it

[12] = target: T1, NKX2-6 (Homo sapiens, UniProt A6NCS4 118-204)
T1 sequence: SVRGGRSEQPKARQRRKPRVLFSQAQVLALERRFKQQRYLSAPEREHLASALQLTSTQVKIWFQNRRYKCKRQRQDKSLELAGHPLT

[13] = target: T2, NKX2-6 (Homo sapiens, UniProt A6NCS4 118-204, F151L)
T2 sequence: T1 sequence with F34L

[14] = target: VAX1 (Homo sapiens, UniProt Q5SQQ9 86-172)
Chain of VAX1 (Homo sapiens, UniProt Q5SQQ9 86-172) (Q5SQQ9 86-172): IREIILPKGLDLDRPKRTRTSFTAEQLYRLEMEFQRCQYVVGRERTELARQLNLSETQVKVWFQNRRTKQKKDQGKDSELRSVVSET

[15] = target: VAX1 (Homo sapiens, UniProt Q5SQQ9 86-172, T142I)
Chain of VAX1 (Homo sapiens, UniProt Q5SQQ9 86-172, T142I) (Q5SQQ9 86-172 T142I): as the sequence (Q5SQQ9 86-172) above, with T57I counted along it

[16] = target: VAX1 (Homo sapiens, UniProt Q5SQQ9 86-172, K157R)
Chain of VAX1 (Homo sapiens, UniProt Q5SQQ9 86-172, K157R) (Q5SQQ9 86-172 K157R): as the sequence (Q5SQQ9 86-172) above, with K72R counted along it

[17] = target: PROP1 (Homo sapiens, UniProt O75360 56-141)
Chain of PROP1 (Homo sapiens, UniProt O75360 56-141) (O75360 56-141): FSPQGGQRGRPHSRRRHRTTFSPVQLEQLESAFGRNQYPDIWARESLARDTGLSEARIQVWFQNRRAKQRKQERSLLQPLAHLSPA

[18] = target: PROP1 (Homo sapiens, UniProt O75360 56-141, R99H)
Chain of PROP1 (Homo sapiens, UniProt O75360 56-141, R99H) (O75360 56-141 R99H): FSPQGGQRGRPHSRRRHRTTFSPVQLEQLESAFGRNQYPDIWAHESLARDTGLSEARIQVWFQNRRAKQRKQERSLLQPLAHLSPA

[19] = target: PROP1 (Homo sapiens, UniProt O75360 56-141, F88S)
Chain of PROP1 (Homo sapiens, UniProt O75360 56-141, F88S) (O75360 56-141 F88S): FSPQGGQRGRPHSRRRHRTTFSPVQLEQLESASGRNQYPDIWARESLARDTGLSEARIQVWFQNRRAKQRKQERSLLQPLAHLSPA

[20] = target: T3, PAX4 (Homo sapiens, UniProt O43316 9-242, F177V)
T3 sequence: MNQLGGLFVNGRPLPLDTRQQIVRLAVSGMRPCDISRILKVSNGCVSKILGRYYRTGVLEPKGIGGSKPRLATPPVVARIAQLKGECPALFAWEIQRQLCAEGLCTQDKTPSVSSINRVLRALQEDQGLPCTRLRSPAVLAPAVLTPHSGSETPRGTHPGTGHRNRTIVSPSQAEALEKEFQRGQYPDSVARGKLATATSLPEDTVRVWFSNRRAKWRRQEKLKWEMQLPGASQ

[21] = target: HOXC9 (Homo sapiens, UniProt P31274 178-260, R222W)
Chain of HOXC9 (P31274 178-260 R222W): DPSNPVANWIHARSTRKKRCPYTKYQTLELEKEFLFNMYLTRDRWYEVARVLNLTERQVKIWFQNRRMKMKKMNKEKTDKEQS

Chain of ALX1 (Homo sapiens, UniProt Q15699 118-204, L144R) (Q15699 118-204 L144R): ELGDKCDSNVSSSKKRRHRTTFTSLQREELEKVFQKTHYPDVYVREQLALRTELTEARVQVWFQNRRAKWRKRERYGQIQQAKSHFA
Chain of HOXD13 (Homo sapiens, UniProt P35453 263-343, T313R) (P35453 263-343 T313R): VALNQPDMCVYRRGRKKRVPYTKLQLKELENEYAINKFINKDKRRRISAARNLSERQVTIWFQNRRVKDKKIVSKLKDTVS
Chain of ALX1 (Homo sapiens, UniProt Q15699 118-204, L144V) (Q15699 118-204 L144V): as the sequence (Q15699 118-204 L144R) above, with R27V counted along it
Chain of ALX1 (Homo sapiens, UniProt Q15699 118-204) (Q15699 118-204): as the sequence (Q15699 118-204 L144R) above, with R27L counted along it

Sequence: CACTATTA
- binding signal [1]: 9.26 upbm affinity estimate (log intensity, higher = more binding, comparable within an allelic series)
- binding signal [2]: 9.02 upbm affinity estimate (log intensity, higher = more binding, comparable within an allelic series)
- binding signal [3]: 9.61 upbm affinity estimate (log intensity, higher = more binding, comparable within an allelic series)

Sequence: CAGACTGG
- binding signal [1]: 6.33 upbm affinity estimate (log intensity, higher = more binding, comparable within an allelic series)
- binding signal [2]: 6.4 upbm affinity estimate (log intensity, higher = more binding, comparable within an allelic series)
- binding signal [3]: 6.39 upbm affinity estimate (log intensity, higher = more binding, comparable within an allelic series)

Sequence: AGGCAAAT
- binding signal [1]: 8.05 upbm affinity estimate (log intensity, higher = more binding, comparable within an allelic series)
- binding signal [2]: 7.93 upbm affinity estimate (log intensity, higher = more binding, comparable within an allelic series)
- binding signal [3]: 8.18 upbm affinity estimate (log intensity, higher = more binding, comparable within an allelic series)

Sequence: CGGGTTCC
- binding signal [1]: 6.36 upbm affinity estimate (log intensity, higher = more binding, comparable within an allelic series)
- binding signal [2]: 6.23 upbm affinity estimate (log intensity, higher = more binding, comparable within an allelic series)
- binding signal [3]: 6.28 upbm affinity estimate (log intensity, higher = more binding, comparable within an allelic series)

Sequence: AATTGGTC
- binding signal [1]: 9.84 upbm affinity estimate (log intensity, higher = more binding, comparable within an allelic series)
- binding signal [2]: 9.58 upbm affinity estimate (log intensity, higher = more binding, comparable within an allelic series)
- binding signal [3]: 10.2 upbm affinity estimate (log intensity, higher = more binding, comparable within an allelic series)

Sequence: AAGGCGTG
- binding signal [1]: 6.54 upbm affinity estimate (log intensity, higher = more binding, comparable within an allelic series)
- binding signal [2]: 6.5 upbm affinity estimate (log intensity, higher = more binding, comparable within an allelic series)
- binding signal [3]: 6.55 upbm affinity estimate (log intensity, higher = more binding, comparable within an allelic series)

Sequence: AAATGATG
- binding signal [1]: 8.1 upbm affinity estimate (log intensity, higher = more binding, comparable within an allelic series)
- binding signal [2]: 8.04 upbm affinity estimate (log intensity, higher = more binding, comparable within an allelic series)
- binding signal [3]: 8.35 upbm affinity estimate (log intensity, higher = more binding, comparable within an allelic series)

Sequence: GACTCGAC
- binding signal [1]: 6.55 upbm affinity estimate (log intensity, higher = more binding, comparable within an allelic series)
- binding signal [2]: 6.63 upbm affinity estimate (log intensity, higher = more binding, comparable within an allelic series)
- binding signal [3]: 6.64 upbm affinity estimate (log intensity, higher = more binding, comparable within an allelic series)

Sequence: ATGTGTAA
- binding signal [1]: 8.64 upbm affinity estimate (log intensity, higher = more binding, comparable within an allelic series)
- binding signal [2]: 8.5 upbm affinity estimate (log intensity, higher = more binding, comparable within an allelic series)
- binding signal [3]: 8.88 upbm affinity estimate (log intensity, higher = more binding, comparable within an allelic series)

Sequence: CAATATTC
- binding signal [1]: 8.3 upbm affinity estimate (log intensity, higher = more binding, comparable within an allelic series)
- binding signal [2]: 8.42 upbm affinity estimate (log intensity, higher = more binding, comparable within an allelic series)
- binding signal [3]: 8.48 upbm affinity estimate (log intensity, higher = more binding, comparable within an allelic series)

Sequence: CAGCGAGA
- binding signal [1]: 6.61 upbm affinity estimate (log intensity, higher = more binding, comparable within an allelic series)
- binding signal [2]: 6.49 upbm affinity estimate (log intensity, higher = more binding, comparable within an allelic series)
- binding signal [3]: 6.63 upbm affinity estimate (log intensity, higher = more binding, comparable within an allelic series)

Sequence: CCAGACTC
- binding signal [1]: 6.24 upbm affinity estimate (log intensity, higher = more binding, comparable within an allelic series)
- binding signal [2]: 6.47 upbm affinity estimate (log intensity, higher = more binding, comparable within an allelic series)
- binding signal [3]: 6.13 upbm affinity estimate (log intensity, higher = more binding, comparable within an allelic series)

Sequence: CCAGCGGC
- binding signal [1]: 6.38 upbm affinity estimate (log intensity, higher = more binding, comparable within an allelic series)
- binding signal [2]: 6.67 upbm affinity estimate (log intensity, higher = more binding, comparable within an allelic series)
- binding signal [3]: 6.48 upbm affinity estimate (log intensity, higher = more binding, comparable within an allelic series)

Sequence: GGACGGCC
- binding signal [1]: 6.43 upbm affinity estimate (log intensity, higher = more binding, comparable within an allelic series)
- binding signal [2]: 6.53 upbm affinity estimate (log intensity, higher = more binding, comparable within an allelic series)
- binding signal [3]: 6.53 upbm affinity estimate (log intensity, higher = more binding, comparable within an allelic series)

Sequence: CTCCTAGC
- binding signal [1]: 6.62 upbm affinity estimate (log intensity, higher = more binding, comparable within an allelic series)
- binding signal [2]: 6.57 upbm affinity estimate (log intensity, higher = more binding, comparable within an allelic series)
- binding signal [3]: 6.52 upbm affinity estimate (log intensity, higher = more binding, comparable within an allelic series)

Sequence: CCACAGGG
- binding signal [4]: 9.71 upbm affinity estimate (log intensity, higher = more binding, comparable within an allelic series)
- binding signal [5]: 9.49 upbm affinity estimate (log intensity, higher = more binding, comparable within an allelic series)
- binding signal [6]: 7.62 upbm affinity estimate (log intensity, higher = more binding, comparable within an allelic series)
- binding signal [7]: 7.81 upbm affinity estimate (log intensity, higher = more binding, comparable within an allelic series)
- binding signal [8]: 9.58 upbm affinity estimate (log intensity, higher = more binding, comparable within an allelic series)
- binding signal [9]: 7.81 upbm affinity estimate (log intensity, higher = more binding, comparable within an allelic series)
- binding signal [10]: 7.73 upbm affinity estimate (log intensity, higher = more binding, comparable within an allelic series)

Sequence: GCTTCGAC
- binding signal [4]: 9.46 upbm affinity estimate (log intensity, higher = more binding, comparable within an allelic series)
- binding signal [5]: 9.32 upbm affinity estimate (log intensity, higher = more binding, comparable within an allelic series)
- binding signal [6]: 7.65 upbm affinity estimate (log intensity, higher = more binding, comparable within an allelic series)
- binding signal [7]: 7.79 upbm affinity estimate (log intensity, higher = more binding, comparable within an allelic series)
- binding signal [8]: 9.54 upbm affinity estimate (log intensity, higher = more binding, comparable within an allelic series)
- binding signal [9]: 7.79 upbm affinity estimate (log intensity, higher = more binding, comparable within an allelic series)
- binding signal [10]: 7.83 upbm affinity estimate (log intensity, higher = more binding, comparable within an allelic series)

Sequence: AGGCACGC
- binding signal [11]: 7.63 upbm affinity estimate (log intensity, higher = more binding, comparable within an allelic series)
- binding signal [6]: 7.78 upbm affinity estimate (log intensity, higher = more binding, comparable within an allelic series)
- binding signal [7]: 7.71 upbm affinity estimate (log intensity, higher = more binding, comparable within an allelic series)
- binding signal [9]: 7.61 upbm affinity estimate (log intensity, higher = more binding, comparable within an allelic series)
- binding signal [10]: 7.64 upbm affinity estimate (log intensity, higher = more binding, comparable within an allelic series)

Sequence: GCACCCCC
- binding signal [11]: 7.73 upbm affinity estimate (log intensity, higher = more binding, comparable within an allelic series)
- binding signal [12]: 9.22 upbm affinity estimate (log intensity, higher = more binding, comparable within an allelic series)
- binding signal [6]: 7.8 upbm affinity estimate (log intensity, higher = more binding, comparable within an allelic series)
- binding signal [7]: 7.58 upbm affinity estimate (log intensity, higher = more binding, comparable within an allelic series)
- binding signal [13]: 9.15 upbm affinity estimate (log intensity, higher = more binding, comparable within an allelic series)
- binding signal [9]: 7.59 upbm affinity estimate (log intensity, higher = more binding, comparable within an allelic series)
- binding signal [10]: 7.76 upbm affinity estimate (log intensity, higher = more binding, comparable within an allelic series)

Sequence: CAGTTACG
- binding signal [11]: 8 upbm affinity estimate (log intensity, higher = more binding, comparable within an allelic series)
- binding signal [6]: 8.89 upbm affinity estimate (log intensity, higher = more binding, comparable within an allelic series)
- binding signal [7]: 8.09 upbm affinity estimate (log intensity, higher = more binding, comparable within an allelic series)
- binding signal [9]: 8.1 upbm affinity estimate (log intensity, higher = more binding, comparable within an allelic series)
- binding signal [10]: 8.08 upbm affinity estimate (log intensity, higher = more binding, comparable within an allelic series)

Sequence: AGCCGGCG
- binding signal [11]: 7.78 upbm affinity estimate (log intensity, higher = more binding, comparable within an allelic series)
- binding signal [6]: 7.6 upbm affinity estimate (log intensity, higher = more binding, comparable within an allelic series)
- binding signal [14]: 6.78 upbm affinity estimate (log intensity, higher = more binding, comparable within an allelic series)
- binding signal [7]: 7.66 upbm affinity estimate (log intensity, higher = more binding, comparable within an allelic series)
- binding signal [9]: 7.63 upbm affinity estimate (log intensity, higher = more binding, comparable within an allelic series)
- binding signal [15]: 6.99 upbm affinity estimate (log intensity, higher = more binding, comparable within an allelic series)
- binding signal [10]: 7.77 upbm affinity estimate (log intensity, higher = more binding, comparable within an allelic series)
- binding signal [16]: 6.79 upbm affinity estimate (log intensity, higher = more binding, comparable within an allelic series)

Sequence: AATATTCG
- binding signal [11]: 8.28 upbm affinity estimate (log intensity, higher = more binding, comparable within an allelic series)
- binding signal [6]: 9.33 upbm affinity estimate (log intensity, higher = more binding, comparable within an allelic series)

Sequence: ACCCCCGC
- binding signal [11]: 7.74 upbm affinity estimate (log intensity, higher = more binding, comparable within an allelic series)
- binding signal [6]: 7.66 upbm affinity estimate (log intensity, higher = more binding, comparable within an allelic series)
- binding signal [17]: 6.56 upbm affinity estimate (log intensity, higher = more binding, comparable within an allelic series)
- binding signal [18]: 6.52 upbm affinity estimate (log intensity, higher = more binding, comparable within an allelic series)
- binding signal [7]: 7.66 upbm affinity estimate (log intensity, higher = more binding, comparable within an allelic series)
- binding signal [9]: 7.68 upbm affinity estimate (log intensity, higher = more binding, comparable within an allelic series)
- binding signal [19]: 6.34 upbm affinity estimate (log intensity, higher = more binding, comparable within an allelic series)
- binding signal [10]: 7.73 upbm affinity estimate (log intensity, higher = more binding, comparable within an allelic series)

Sequence: ATAATATA
- binding signal [11]: 8.66 upbm affinity estimate (log intensity, higher = more binding, comparable within an allelic series)
- binding signal [20]: 10.7 upbm affinity estimate (log intensity, higher = more binding, comparable within an allelic series)
- binding signal [10]: 8.76 upbm affinity estimate (log intensity, higher = more binding, comparable within an allelic series)

Sequence: AGCGGGAC
- binding signal [11]: 7.69 upbm affinity estimate (log intensity, higher = more binding, comparable within an allelic series)
- binding signal [6]: 7.54 upbm affinity estimate (log intensity, higher = more binding, comparable within an allelic series)
- binding signal [7]: 7.62 upbm affinity estimate (log intensity, higher = more binding, comparable within an allelic series)
- binding signal [9]: 7.69 upbm affinity estimate (log intensity, higher = more binding, comparable within an allelic series)
- binding signal [10]: 7.73 upbm affinity estimate (log intensity, higher = more binding, comparable within an allelic series)

Sequence: TATTAAAA
- binding signal [11]: 8.56 upbm affinity estimate (log intensity, higher = more binding, comparable within an allelic series)
- binding signal [4]: 10.8 upbm affinity estimate (log intensity, higher = more binding, comparable within an allelic series)
- binding signal [5]: 11.8 upbm affinity estimate (log intensity, higher = more binding, comparable within an allelic series)
- binding signal [8]: 11.8 upbm affinity estimate (log intensity, higher = more binding, comparable within an allelic series)
- binding signal [21]: 11.1 upbm affinity estimate (log intensity, higher = more binding, comparable within an allelic series)
